# Only some compounds are listed: those with a hit (about 2.4% of all), similar ones and a draw of the others.
# Pol kappa inh: blocks human DNA polymerase kappa activity | AID 588579 | 0.53% of 400,000 active | Potency, µM (titrated, usually from 107 µM), for the others: at the top dose activity, negative = inhibition, usual class: inhibitors | purified Pol kappa, fluorescent DNA synthesis assay, 10 min; further: on the % scale 0 is the no-effect control and ±100 the full control effect
# Target sequence (Q9UBT6 whole entry, looked up): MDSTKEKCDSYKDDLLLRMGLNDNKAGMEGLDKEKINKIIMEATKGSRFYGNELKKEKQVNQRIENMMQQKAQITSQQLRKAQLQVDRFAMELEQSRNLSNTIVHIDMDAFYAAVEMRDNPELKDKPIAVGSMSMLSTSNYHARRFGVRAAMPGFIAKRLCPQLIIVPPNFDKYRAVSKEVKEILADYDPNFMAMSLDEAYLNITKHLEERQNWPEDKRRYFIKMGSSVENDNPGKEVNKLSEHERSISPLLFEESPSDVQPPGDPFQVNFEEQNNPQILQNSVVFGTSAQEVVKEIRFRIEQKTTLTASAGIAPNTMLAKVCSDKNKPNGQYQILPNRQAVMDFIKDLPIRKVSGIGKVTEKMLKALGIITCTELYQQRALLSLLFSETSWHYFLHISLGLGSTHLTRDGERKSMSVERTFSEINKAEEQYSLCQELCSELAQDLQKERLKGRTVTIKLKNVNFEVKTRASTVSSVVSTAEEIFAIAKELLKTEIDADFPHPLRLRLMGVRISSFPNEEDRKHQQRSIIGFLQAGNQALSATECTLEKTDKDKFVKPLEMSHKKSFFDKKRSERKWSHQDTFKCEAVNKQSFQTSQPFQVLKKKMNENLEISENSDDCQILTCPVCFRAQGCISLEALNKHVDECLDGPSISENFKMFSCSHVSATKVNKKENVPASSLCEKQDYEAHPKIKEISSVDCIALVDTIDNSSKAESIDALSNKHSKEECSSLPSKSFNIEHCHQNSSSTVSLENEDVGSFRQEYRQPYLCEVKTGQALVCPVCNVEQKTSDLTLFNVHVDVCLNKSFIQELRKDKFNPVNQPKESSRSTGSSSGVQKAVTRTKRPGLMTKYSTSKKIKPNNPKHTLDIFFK
#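 10 nM Pol kappa preincubated 15 min at room temperature with compounds, then reaction started with substrate at 50 nM final. Fluorescence read kinetically at 0 and 10 min; buffer-only wells served as negative control.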
# POLI inh: blocks human DNA polymerase iota activity | Q9UNA4 | Pol iota fluorescent replication assay, 10 min | Potency, µM (top dose mostly 115 µM), for the others: at the highest dose activity, negative = inhibition, hits mostly inhibitors | 1% of 390,000 active | AID 588590
#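 Fluorescent replication assay read twice, at 0 min and 10 min after adding 50 nM (final) substrate. Enzyme (10 nM) and compounds were first incubated 15 min at room temperature; enzyme-free buffer wells were negative controls.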
# TDP1 inh: inhibitors of human tyrosyl-DNA phosphodiesterase TDP1 | Q9NUW8 | recombinant TDP1, AlphaScreen DNA substrate cleavage | Potency, µM (titrated, usually from 130 µM), for inactives: at the highest dose activity change, negative = inhibition, hits mostly inhibitors | 0.28% of 350,000 active; further: on the % scale 0 is the no-effect control and ±100 the full control effect; nearly all actives have a fitted effect of over 40% in size
#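 Compounds were preincubated with Tdp1 (1 nM final) for 15 min at room temperature before substrate (15 nM final) started a 5 min reaction; beads (10 ug/ml final) were then added for 10 min before AlphaScreen detection.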
# Pol beta inh: DNA polymerase beta (human) inhibition; Pol beta primer extension/strand displacement, fluorescence kinetic; Potency, µM (top dose mostly 114 µM), for the others: at the highest dose activity change, negative = inhibition, actives largely listed as inhibitors; AID 485314; 1.3% of 340,000 active; further: on the % scale 0 is the no-effect control and ±100 the full control effect
#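 10 nM enzyme + cpd, 15 min RT; start with substrate 50 nM final; read 0 min and after 10 min RT. Corrected, normalized data; 4-parameter Hill curve fit.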
# FEN1 inhibitor: blocks human flap endonuclease 1; Recombinant FEN1 flap cleavage, fluorescence, 15 min; Potency, µM (highest dose often 114 µM), without a hit: at the highest dose activity change, negative = inhibition, actives largely listed as inhibitors; 0.35% of 390,000 active; AID 588795; further: on the % scale 0 is the no-effect control and ±100 the full control effect; nearly all actives have a fitted effect of over 65% in size
#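 Enzyme 10 nM, 15 min RT preincubation with compound; start with substrate 50 nM final; reads at 0 and 15 min; qHTS titration, four-parameter Hill fit.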
# POLH inh: DNA polymerase eta (human) inhibition; 1.2% of 390,000 active; Potency, µM (doses to about 114 µM), for inactives: top-dose activity change, negative = inhibition, usual class: inhibitors; AID 588591; Q9Y253; recombinant Pol eta, fluorescent DNA replication assay; further: on the % scale 0 is the no-effect control and ±100 the full control effect
#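 Pol eta (10 nM) was preincubated with compounds for 15 min at room temperature, after which fluorescent replication substrate (50 nM final) was added to start the reaction. Fluorescence was read kinetically at 0 and 10 min.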
# * marks the source's active call; other numbers are inactive results; ? = inconclusive; / = no result shown; [ ] = another dose, or the depositor's remark. The call rests on the fitted dose curve; in most records, active means well fitted curve in the direction sought with a large enough effect; inconclusive means small, poorly fitted or top-dose-only effect, or another doubt; inactive means no such curve, though single readings can be large; an effect the other way counts as inactive or inconclusive. Potency means the concentration at half of the fitted maximal effect.
SMILES,Pol kappa inh,POLI inh,TDP1 inh,Pol beta inh,FEN1 inhibitor,POLH inh
CN(N=O)c1ccc(/C=C/c2ccnc3ccccc23)cc1,-2.8%,?,/,/,-3.7%,/
Cc1cc(C(=O)OCC(=O)Nc2sc3c(c2C#N)CCC(C)C3)c2ccccc2n1 (configuration not stated),?,56.2µM*,0.6%,17.8µM*,-6.8%,79.4µM*
COc1ccc(CCn2c(=S)[nH]c3cc(C(=O)NCc4ccco4)ccc3c2=O)cc1OC,-12.4%,3.3%,-3.1%,22.4µM*,1.8%,?
O=c1cc(-c2ccccc2)nc(SCc2nc(-c3cccc(C(F)(F)F)c3)no2)[nH]1,-2.0%[60.1 µM],-5.0%,2.7%,-17.9%,-4.9%,-3.4%
COC(=O)CCCc1nc2ccccc2s1,-11.9%,-7.2%,1.0%,26.9%,11.4%,-14.6%
Cn1c(SCC(=O)Nc2ccc(Br)cn2)nnc1C1CC1,-41.8%,?,6.2%,?,10.8%,79.4µM*
CCn1c(C)cc(/C=C2\NC(=O)N(CC(=O)Nc3cccc(C)c3)C2=O)c1C,-2.2%,9.3%,4.9%,-11.5%,-8.3%,3.8%
COC(=O)c1ccccc1NC(=O)c1cc2ncc(Br)cn2n1,-20.3%,?,?,44.7µM*,-9.6%,7.08µM*
O=C(O)/C(=C\c1ccc(Cl)c([N+](=O)[O-])c1)c1ccc(S(=O)(=O)N2CCCCC2)s1,-31.7%,?,7.1%,?,2.1%,79.4µM*
COc1ccc(-c2cc(=O)c3c(O)cc(O[C@H]4OC(COC5OC(C)C(O)C(O)[C@H]5O)C(O)C(O)C4O)cc3o2)cc1O (some centres not stated),20µM*,/,/,/,/,/
Oc1cccc(C=Nc2cccc3ccccc23)c1O,35.5µM*,11.2µM*,10.2%,8.91µM*,?,-15.9%
Cc1nnc(SCC(=O)Nc2sccc2C#N)s1,50.1µM*,39.8µM*,0.5%,31.6µM*,?,25.1µM*
O=C(NCCc1ccc(Cl)cc1)c1cc2c(s1)-c1ccccc1OC2,?,89.1µM*,-1.0%,35.5µM*,-14.2%,-9.2%
O=C(COC(=O)c1ccc([N+](=O)[O-])o1)Nc1ccc(F)cc1,?,3.6%,1.7%,/,?,-12.8%
CS(=O)(=O)N1CCC[C@@]2(CCN(C(c3ccccc3)c3ccccc3)C2)C1,0.4%[60.1 µM],/,/,/,/,/
Cc1cc(C)c2c(=O)c(C#N)coc2c1,?,?,/,44.7µM*,?,50.1µM*
COc1ccc(C(=O)Nc2ccccc2C(=O)O)cc1NC(=O)C(c1ccccc1)c1ccccc1,-19.2%,7.0%,4.8%,?,-20.8%,89.1µM*
Cc1ccccc1-n1sc2cc(F)ccc2c1=O,-8.2%,82.1%,10.3%,13.6%,79.4µM*,-11.3%
Cc1cccc(Nc2nc(C)nc3c2oc2ccccc23)c1,12.6%,-7.8%,/,-1.7%,?,-5.1%
Cc1ccc(-c2ccc(/C=C3/NC(=O)NC3=O)o2)cc1[N+](=O)[O-],?,50.1µM*,0.0%,-4.0%,-21.4%,?
COc1ccc(CCSc2n[nH]c(C(C)C)n2)cc1,8.4%,34.9%,/,/,-7.2%,/
Cc1cc[n+](-c2[nH]c(=O)sc2/C=N/N=C(\[O-])c2ccncc2)cc1C,-5.3%,1.1%,-11.5%,3.6%,?,0.3%
CCOC(=O)CSc1nc2cc(OC)c(OC)cc2cc1C#N,-10.7%,21.3%,-0.3%,/,-8.2%,/
Nc1ccc(S(=O)(=O)NCC(=O)OC2CCOC2=O)cc1[N+](=O)[O-] (configuration not stated),-34.1%,?,25.1µM*,/,8.0%,?
O=c1n(Cc2ccc(Cl)cc2)c2ccccc2c2nc(-c3ccccc3)nn12,-19.4%,38.3%,-1.3%,1.2%,4.2%,-16.8%
S=C(NCCCc1cnc[nH]1)NCCCN(Cc1ccc(Cl)cc1)c1ccc(Br)cc1,-21.0%,-2.3%,/,/,?,/
NC(=O)C(=CNc1nc(-c2ccc(Cl)c(Cl)c2)cs1)C(N)=O,/,/,6.2%,1.41µM*,/,/
O=C(NCCc1ccc(Cl)cc1)C1COc2ccccc2O1 (configuration not stated),-18.9%,50.1µM*,10.2%,-29.3%,37.1%,-12.9%
